Laboratory results: PubChem BioAssay (NCI)
The panel holds about 79,000 compounds, 15% with a hit somewhere; the sample as a whole holds those more often. Calls of active or inactive are those of the source. No stated cut-off is given here; in the data, active means growth inhibition above about 70%; inactive means the rest.

Assay: NCI Yeast Anticancer Drug Screen. Data for the rad50EPP+ strain (AID 151);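 further: 0% = growth of vehicle-treated control cultures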
Details: S. cerevisiae rad50 mutant strain, active compounds read high
Protocol: Growth inhibition of yeast strains with defined genetic alterations is measured as a screen for potential anti-cancer activity. Selected strains with alterations in DNA damage repair or cell cycle control were exposed to compounds and growth inhibition was measured relative to vehicle treated controls. The strain used in this assay is rad50EPP+

Measured: growth inhibition

CC(C)=NOC(=O)Nc1ccc(Cl)cc1
active: at 33.0 µM 79% | at 100.0 µM 95%
inactive: at 1.2 µM -32% | at 3.7 µM 18% | at 11.0 µM 23%

CC(C)(C)CC(C)(C)c1cc(O)c(O)c(CN2CCCCC2)c1
inactive: at 1.2 µM -5% | at 3.7 µM -6% | at 11.0 µM -12% | at 33.0 µM -14% | at 100.0 µM -11%

CCCC(=O)Oc1ccc(/C=N/NC(N)=S)nc1
inactive: at 1.2 µM -3% | at 3.7 µM 7% | at 11.0 µM 0% | at 33.0 µM -11% | at 100.0 µM -9%

c1ccc2[nH]c(-c3cscn3)nc2c1
inactive: at 1.2 µM 0% | at 3.7 µM 0% | at 11.0 µM 3% | at 33.0 µM 16% | at 100.0 µM 29%

O=[N+]([O-])c1ccc2c(c1)/C(=N/N=C1c3ccccc3Cc3ccccc31)c1cc([N+](=O)[O-])cc([N+](=O)[O-])c1-2
inactive: at 1.2 µM -7%
active: at 3.7 µM 86% | at 11.0 µM 99% | at 33.0 µM 97% | at 100.0 µM 94%

NC1=NNC2(C(N)=N1)c1ccccc1-c1ccccc12
inactive: at 1.2 µM 3% | at 3.7 µM 7% | at 11.0 µM 2% | at 33.0 µM 44%
active: at 100.0 µM 76%

CC(C)(CCCCC(C)(C)[N+](C)(C)C)[N+](C)(C)C
inactive: at 1.2 µM -3% | at 3.7 µM -4% | at 11.0 µM 0% | at 33.0 µM -1% | at 100.0 µM -2%

CCC(=O)c1cc(C(=O)C(=S)SC)cc(C(=O)C(=S)SC)c1
inactive: at 1.2 µM 3% | at 3.7 µM 50%
active: at 11.0 µM 86% | at 33.0 µM 96% | at 100.0 µM 93%
